Drawing on PubChem BioAssay AID504408 (Broad Institute, 2011), this text covers activation for 90 molecules.

SMILES strings stand for the structures. Hit rate of the full screen: of about 300,000 compounds, about 5,200 (1.7%) were called active.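 How the source made its calls: active means mean replicate activation of at least 50% with a set share of replicates each reaching 50%; inconclusive means only one of those two conditions met; inactive means mean below 50% and too few replicates reaching it.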 The entries come from a sample that favours actives as a whole.

This test in a line: HSF-1 response element luciferase induction – NIH3T3-HGL cells, MG132 stress, luminescence, single point, primary screen (AID 504408).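 Further: 0% = median of the neutral control wells and 100% = twice that signal.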 The settings on record: NIH3T3-HGL HSF-1 luciferase reporter, MG132, 8 h; at 9 µM; stronger effect = higher value; 100% = twice DMSO control signal.
For `O=C(NCCCNc1ccc([N+](=O)[O-])cc1Cl)c1ccccc1F`, the activation was -9.78% (inactive).

Regarding `Cc1ccc(N2CCN(c3ccc([N+](=O)[O-])cn3)CC2)c(C)c1`, the activation is 14% (inactive).

For `Cc1onc(-c2ccccc2Cl)c1C(=O)N(Cc1ccc(N(C)C)cc1)C(C)C`, the activation is 8.27% (inactive).

As to `O=C(NCCCN1CCCC1=O)c1cccc(S(=O)(=O)NCc2ccccc2)c1`, the activation is 18.7% (inactive).

Turning to `O=C(CCNC(=O)c1ccc(Br)cc1)Nc1cccc(S(=O)(=O)N2CCCCC2)c1`, the activation is 23.3% (inactive).

On to `CCN(CC(=O)Nc1c(F)cccc1F)C(=O)C1CCC1`, for which the activation is -4.88% (inactive).

As for `COCn1c(COc2ccccc2)nc2ccccc21`, the activation is 23.9% (inactive).

On to `O=C(c1ccncc1)N1CCN(S(=O)(=O)c2cc(C(F)(F)F)cc(C(F)(F)F)c2)CC1`, for which the activation is 4.51% (inactive).

With `Cc1ccc(NC(=S)NCCc2ccc(Cl)cc2)c(C)c1`, the activation was 21.9% (inactive).

`Cc1cc(N/C=C\C(=O)c2ccc(Cl)c(Cl)c2)no1`: the activation is 54.6% (active).

As to `Cc1ccc(C)c(C(C)NC(=O)C2CCCO2)c1` (stereo not given), the activation is 2.29% (inactive).

As to `COc1ccc(C(=O)CN2C(=O)NC3(CCc4ccccc43)C2=O)c(OC)c1` (stereo not given), the activation is -14% (inactive).

Turning to `COc1cc2c(cc1OC)C(Cc1cc(OC)c(OC)cc1[N+](=O)[O-])=NCC2`, the activation is -5.53% (inactive).

Regarding `O=C(c1cc(COc2c(F)cccc2F)on1)N1CCSCC1`, the activation was 13.6% (inactive).

On to `O=C(Nc1ncccc1O)c1ccc(S(=O)(=O)N2CCCC2)cc1`, for which the activation was 2.49% (inactive).

For `CCOc1ccc(S(=O)(=O)Nc2cccc(C(=O)NCC3(N4CCCCC4)CCCCC3)c2)cc1`, the activation was -4.45% (inactive).

Turning to `COc1ccccc1C(=O)NCCC(=O)NN1C(=O)NC2(CCCCC2)C1=O`, the activation is -5.35% (inactive).

Turning to `CC1(C)CC(N2CCN(C(c3ccccc3)c3ccccc3)CC2)=CC(=[N+]2CCCCC2)C1`, the activation is 59.1% (active).

For `CC(NC(=O)c1ccccc1F)c1cccc2ccccc12` (stereo not given), the activation is -4.26% (inactive).

On to `CCOc1ccc(NC(=S)N2CCCCCC2)cc1`, for which the activation is 65.8% (active).

With `O=C(Nc1ccc(Br)cn1)c1ccc([N+](=O)[O-])cc1Cl`, the activation was 69.9% (active).

`CCC(=O)Nc1ccc2c(c1)nc(CCN1CCN(c3ccccn3)CC1)n2C`: the activation is 27.9% (inactive).

Take `O=C(CNC(=O)c1cc2c(s1)CCC2)Nc1ccccc1Br`: the activation was 14.7% (inactive).

For `COc1ccc(-c2cnc(SCCNC(=O)c3ccc4c(c3)OCO4)[nH]2)cc1`, the activation was 9.08% (inactive).

For the molecule `CC1CCCCC1NC(=O)c1cc(=O)[nH]c2ccccc12` (stereo not given), the activation was 1.85% (inactive).

Consider `CCOC(=O)C1=C(C)N=c2s/c(=C\C(=O)OC)c(=O)n2C1c1ccc(OC)cc1` (stereo not given), for which the activation is 61.6% (active).

For the molecule `CCc1ccc(CN2C(=O)c3ccccc3C2C(=O)NCC2CCCO2)cc1` (stereo not given), the activation was 62.2% (active).

As for `O=C(c1ccc(Cl)s1)N(Cc1nnc(-c2ccccc2Cl)o1)C1CC1`, the activation is 19.5% (inactive).

Turning to `CCOC(=O)c1sc(-c2cccc([N+](=O)[O-])c2)cc1N`, the activation was 24.4% (inactive).

Regarding `Cc1cc(C)n2nc(C(=O)OC(C)C(=O)c3cc(C)c(C)cc3C)nc2n1` (stereo not given), the activation is 4.08% (inactive).

On to `S=C(c1ccc(-c2ccccc2)o1)N1CCCCC1`, for which the activation was 63.6% (active).

Regarding `c1ccc(-c2c[nH]c(-c3ccccc3)c2)cc1`, the activation is -83.8% (inactive).

On to `Cc1ccccc1NC(=O)c1ccccc1NS(=O)(=O)c1cccc2cccnc12`, for which the activation is -9.95% (inactive).

With `Cc1csc(NC(=O)C2=COCCO2)n1`, the activation is 13% (inactive).

In the case of `CCCCCN1CC(O)=C(c2nc(-c3ccc(Cl)cc3)cs2)C1=N`, the activation was -2.24% (inactive).

For `CCC(C)NC(=O)C1c2ccccc2C(=O)N1Cc1ccccc1` (stereo not given), the activation was 16.4% (inactive).

`Cc1ccc(Cl)c(OCC(=O)N(C)CC(=O)Nc2ccc(N3CCOCC3)cc2)c1`: the activation was 1.72% (inactive).

For the molecule `Cc1nc2ccccc2c(=O)n1Cc1ccc([N+](=O)[O-])cc1`, the activation was 7.48% (inactive).

For the molecule `CC(C)OC(=O)c1ccc(COc2ccc3ccc(=O)oc3c2)o1`, the activation was 65.7% (active).

Consider `COc1ccc(-c2c(C#Cc3ccccc3)c3ccccc3n2C)cc1`, for which the activation was 64.2% (active).

Consider `Cc1ccccc1NC(=O)N1CCCC1C(=O)NCc1ccccc1` (stereo not given), for which the activation was -14.4% (inactive).

As to `Cc1noc(NS(=O)(=O)c2ccc(N/C=C/C(=O)c3ccccc3)cc2)c1C`, the activation is -20.4% (inactive).

For `Cc1ccccc1OCC(=O)NNC(=O)c1ccc(-n2cncn2)c([N+](=O)[O-])c1`, the activation was 4.89% (inactive).

As for `CC(Oc1ccc(Br)cc1)C(=O)NCC(c1ccco1)N1CCCCC1` (stereo not given), the activation was 12.7% (inactive).

Regarding `COn1c(-c2ccc(Cl)cc2Cl)nc2ncccc21`, the activation is 22.3% (inactive).

Regarding `COc1ccccc1C(=O)Nc1ccc(NC(=O)c2ccco2)c(C)c1`, the activation was -0.874% (inactive).

Take `CCC(=O)Nc1ccc(C(=O)Nc2cc(C)on2)cc1`: the activation was 11.5% (inactive).

On to `Cc1ccc(N2C(=O)SC(N(CC(=O)O)c3ccc(C)cc3)C2=O)cc1` (stereo not given), for which the activation is 96.4% (active).

As to `COc1ccc(-c2nnc3ccc(SCc4ccccc4)nn23)cc1`, the activation was 16% (inactive).

As to `O=C(Nc1ncccc1O)c1ccc(S(=O)(=O)N2CCCCCC2)cc1`, the activation is 3.69% (inactive).

Regarding `COc1ccc(C2CC(c3cccs3)=NN2C(=O)CCC(=O)O)cc1OC` (stereo not given), the activation is -17.8% (inactive).

Regarding `COc1ccc(-c2cc(C(=O)N(C)CC(=O)Nc3ccccc3Cl)c3ccccc3n2)cc1OC`, the activation is -23.1% (inactive).

Regarding `COc1ccc2oc(=O)c(C(=O)N3CCCC3)cc2c1`, the activation is 6.28% (inactive).

On to `O=C(C(Cl)Cl)N1CCN(c2ccccn2)CC1`, for which the activation was 3.47% (inactive).

In the case of `CCN(CC)S(=O)(=O)c1ccc(-c2cn3ccc(C)cc3n2)cc1`, the activation is 58.1% (active).

With `CCC(c1nnnn1Cc1ccccc1)N(Cc1cc2cc(OC)ccc2[nH]c1=O)CC1CCCO1` (stereo not given), the activation was 17.4% (inactive).

On to `CN(C)CCCN(C(=O)c1ccc(S(=O)(=O)N2CCCCCC2)cc1)c1nc2cc3c(cc2s1)OCCO3`, for which the activation was -46.2% (inactive).

With `CC(=O)Nc1ccc(C(=O)Nc2cccc(S(=O)(=O)NC3=NCCC3)c2)cc1`, the activation was -9.72% (inactive).

As to `CCC(c1nnnn1Cc1ccco1)N(CCc1ccccc1)Cc1cc2ccc(OC)cc2[nH]c1=O` (stereo not given), the activation is 9.84% (inactive).

For `COc1ccc(Cl)cc1C=CC=NNC(=O)c1ccncc1`, the activation is 5.04% (inactive).

Turning to `COc1cc(-c2nnc(NC(=O)C3=COCCO3)o2)cc(OC)c1OC`, the activation was -3.05% (inactive).

For the molecule `Cc1ccc2nc(NC(=O)CSc3nc(=O)n(CCCN(C)C)c4c3CCC4)sc2c1`, the activation was 2.36% (inactive).

For `CC(=O)N1CCN(C(=O)c2cc(-c3ccc(C)o3)nc3ccccc23)CC1`, the activation was -3% (inactive).

For the molecule `N#Cc1cccc(NC(=O)COC(=O)c2ccccc2C(=O)c2ccc(Cl)c([N+](=O)[O-])c2)c1`, the activation is 241% (active).

For `Oc1ccccc1CNc1ncc(Br)cc1Br`, the activation was 114% (active).

`COc1ccc(N2CCN(C(=O)/C(C#N)=C/c3ccccc3)CC2)cc1`: the activation was -4.53% (inactive).

Consider `CCN(Cc1ccccc1)S(=O)(=O)c1cc2c3c(c1)CCN3C(=O)CC2`, for which the activation was 23.7% (inactive).

In the case of `COc1cccc(NC(=S)NC(=O)c2c(Cl)c(C)nn2C)c1`, the activation was 60.9% (active).

On to `CCC(=O)N1CCc2cc(Br)c(S(=O)(=O)NCCN3CCCCC3CC)cc21` (stereo not given), for which the activation was -1.08% (inactive).

With `CN(c1cccc(NC(=O)c2ccc(CN3CCc4ccccc4C3)cc2)c1)S(C)(=O)=O`, the activation was 21.2% (inactive).

Turning to `CCOC(=O)c1c(C)[nH]c(C(=O)OCC(=O)N2CCCC2=O)c1C`, the activation is 16.4% (inactive).

`CC(=O)c1sc(NC(=O)CCCOc2ccccc2C)nc1C`: the activation was 35.1% (inactive).

`COC(=O)c1c(C)[nH]c(C(=O)NCCc2ccc(S(N)(=O)=O)cc2)c1C`: the activation was 22.1% (inactive).

As to `Cc1onc(C(=O)NCc2ccc(F)cc2)c1[N+](=O)[O-]`, the activation is 8.38% (inactive).

As to `O=C(CSc1ccc(-c2cccs2)nn1)Nc1ccccc1F`, the activation was -2.98% (inactive).

With `CCCCn1c(N)c(N(CCC(C)C)C(=O)CC2OC(=O)c3ccccc32)c(=O)[nH]c1=O` (stereo not given), the activation is -3.07% (inactive).

As for `COc1ccc(-n2c(-c3ccc(OC)c(OC)c3)n[nH]c2=S)cc1`, the activation was 3.03% (inactive).

With `O=C1NC(c2cccc(Cl)c2)Nc2ccccc21` (stereo not given), the activation is 19.4% (inactive).

`COC(=O)c1ccc(COC(=O)C2CCN(S(=O)(=O)c3c(Cl)cccc3Cl)CC2)o1`: the activation was -1.35% (inactive).

Consider `COc1ccccc1C(=O)NC(CCSC)C(=O)NNC(=O)c1ccccc1C` (stereo not given), for which the activation was -15.3% (inactive).

Take `O=C(/C=C/c1ccc2c(c1)OCO2)NCc1cn2cc(Cl)ccc2n1`: the activation was 1.53% (inactive).

For the molecule `Cc1sc2ncnc(N3CCC(C(=O)Nc4nc5ccc(Cl)cc5s4)CC3)c2c1C`, the activation is 8.18% (inactive).

As to `CCn1c2ccc(F)cc2c2nnc(SCCN3CCOCC3)nc21`, the activation was -5.84% (inactive).

Regarding `Cc1ccc(NNC(=O)c2cccs2)cc1Cl`, the activation was 69.2% (active).

For `C/C(=N\Nc1ncc(Cl)cc1Cl)c1cccs1`, the activation is -33.8% (inactive).

For `N#C/C(=C(/O)COC(=O)COc1ccc(Cl)cc1)c1nc2ccccc2[nH]1`, the activation is 25.2% (inactive).

`Cc1ccc(/C=C/C(=O)Nc2ccc([N+](=O)[O-])c(NC(=O)/C=C/c3ccc(C)o3)c2)o1`: the activation was 73% (active).

With `Cc1cc(C)c(C)c(S(=O)(=O)Nc2cccnc2)c1C`, the activation was -8.55% (inactive).

Turning to `CCOC(=O)C1=C(CN2CCc3ccccc32)NC(=O)NC1c1cc(C)ccc1C` (stereo not given), the activation is 15.2% (inactive).

For `O=C(NCCS(=O)(=O)NCc1ccc(Cl)cc1)c1ccccc1`, the activation was 8.69% (inactive).
